PubChem BioAssay
Active and inactive are the calls of the source.

How the values were obtained:
[1] = small molecules captured by biotinylated probe aFSTL3 – biochemical, small-molecule microarray, fluorescence 635/667, stem cell growth factor project, primary screen (AID 1064); conditions: higher = more signal;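 also: measures binding of the biotinylated anti-FSTL3 antibody to printed compounds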
[2] = binders from COS7 lysate, DM2A8 probe, primary screen, torsin A project, cell lysate, small-molecule microarray, fluorescence 635/667 (AID 1065); conditions: higher = more signal, COS7 lysate expressing mutant human TOR1A
[3] = small molecules captured by biotinylated probe aFGF2 – biochemical, small-molecule microarray, fluorescence 635/667, stem cell growth factor project, primary screen (AID 1067); conditions: higher = more signal;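 also: measures binding of biotinylated aFGF2 protein to printed compounds on slides; z-score merges feature fluorescence and signal-to-noise across triplicate slides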
[4] = small molecules captured by biotinylated probe aFGF10 – biochemical, small-molecule microarray, fluorescence 635/667, stem cell growth factor project, primary screen (AID 1071); conditions: higher = more signal;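 also: score merges 667 nm spot intensity and signal to noise from triplicate slides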
[5] = target: Neurogenic locus notch homolog protein 2 (Homo sapiens) (UniProt Q04721); assay: small molecules binding Notch2 protein – biochemical, small-molecule microarray, 635 nm fluorescence, stem cell growth factors, primary screen (AID 1073); conditions: higher = more signal
Neurogenic locus notch homolog protein 2 (Homo sapiens), sequence (Q04721 whole entry, looked up, canonical isoform): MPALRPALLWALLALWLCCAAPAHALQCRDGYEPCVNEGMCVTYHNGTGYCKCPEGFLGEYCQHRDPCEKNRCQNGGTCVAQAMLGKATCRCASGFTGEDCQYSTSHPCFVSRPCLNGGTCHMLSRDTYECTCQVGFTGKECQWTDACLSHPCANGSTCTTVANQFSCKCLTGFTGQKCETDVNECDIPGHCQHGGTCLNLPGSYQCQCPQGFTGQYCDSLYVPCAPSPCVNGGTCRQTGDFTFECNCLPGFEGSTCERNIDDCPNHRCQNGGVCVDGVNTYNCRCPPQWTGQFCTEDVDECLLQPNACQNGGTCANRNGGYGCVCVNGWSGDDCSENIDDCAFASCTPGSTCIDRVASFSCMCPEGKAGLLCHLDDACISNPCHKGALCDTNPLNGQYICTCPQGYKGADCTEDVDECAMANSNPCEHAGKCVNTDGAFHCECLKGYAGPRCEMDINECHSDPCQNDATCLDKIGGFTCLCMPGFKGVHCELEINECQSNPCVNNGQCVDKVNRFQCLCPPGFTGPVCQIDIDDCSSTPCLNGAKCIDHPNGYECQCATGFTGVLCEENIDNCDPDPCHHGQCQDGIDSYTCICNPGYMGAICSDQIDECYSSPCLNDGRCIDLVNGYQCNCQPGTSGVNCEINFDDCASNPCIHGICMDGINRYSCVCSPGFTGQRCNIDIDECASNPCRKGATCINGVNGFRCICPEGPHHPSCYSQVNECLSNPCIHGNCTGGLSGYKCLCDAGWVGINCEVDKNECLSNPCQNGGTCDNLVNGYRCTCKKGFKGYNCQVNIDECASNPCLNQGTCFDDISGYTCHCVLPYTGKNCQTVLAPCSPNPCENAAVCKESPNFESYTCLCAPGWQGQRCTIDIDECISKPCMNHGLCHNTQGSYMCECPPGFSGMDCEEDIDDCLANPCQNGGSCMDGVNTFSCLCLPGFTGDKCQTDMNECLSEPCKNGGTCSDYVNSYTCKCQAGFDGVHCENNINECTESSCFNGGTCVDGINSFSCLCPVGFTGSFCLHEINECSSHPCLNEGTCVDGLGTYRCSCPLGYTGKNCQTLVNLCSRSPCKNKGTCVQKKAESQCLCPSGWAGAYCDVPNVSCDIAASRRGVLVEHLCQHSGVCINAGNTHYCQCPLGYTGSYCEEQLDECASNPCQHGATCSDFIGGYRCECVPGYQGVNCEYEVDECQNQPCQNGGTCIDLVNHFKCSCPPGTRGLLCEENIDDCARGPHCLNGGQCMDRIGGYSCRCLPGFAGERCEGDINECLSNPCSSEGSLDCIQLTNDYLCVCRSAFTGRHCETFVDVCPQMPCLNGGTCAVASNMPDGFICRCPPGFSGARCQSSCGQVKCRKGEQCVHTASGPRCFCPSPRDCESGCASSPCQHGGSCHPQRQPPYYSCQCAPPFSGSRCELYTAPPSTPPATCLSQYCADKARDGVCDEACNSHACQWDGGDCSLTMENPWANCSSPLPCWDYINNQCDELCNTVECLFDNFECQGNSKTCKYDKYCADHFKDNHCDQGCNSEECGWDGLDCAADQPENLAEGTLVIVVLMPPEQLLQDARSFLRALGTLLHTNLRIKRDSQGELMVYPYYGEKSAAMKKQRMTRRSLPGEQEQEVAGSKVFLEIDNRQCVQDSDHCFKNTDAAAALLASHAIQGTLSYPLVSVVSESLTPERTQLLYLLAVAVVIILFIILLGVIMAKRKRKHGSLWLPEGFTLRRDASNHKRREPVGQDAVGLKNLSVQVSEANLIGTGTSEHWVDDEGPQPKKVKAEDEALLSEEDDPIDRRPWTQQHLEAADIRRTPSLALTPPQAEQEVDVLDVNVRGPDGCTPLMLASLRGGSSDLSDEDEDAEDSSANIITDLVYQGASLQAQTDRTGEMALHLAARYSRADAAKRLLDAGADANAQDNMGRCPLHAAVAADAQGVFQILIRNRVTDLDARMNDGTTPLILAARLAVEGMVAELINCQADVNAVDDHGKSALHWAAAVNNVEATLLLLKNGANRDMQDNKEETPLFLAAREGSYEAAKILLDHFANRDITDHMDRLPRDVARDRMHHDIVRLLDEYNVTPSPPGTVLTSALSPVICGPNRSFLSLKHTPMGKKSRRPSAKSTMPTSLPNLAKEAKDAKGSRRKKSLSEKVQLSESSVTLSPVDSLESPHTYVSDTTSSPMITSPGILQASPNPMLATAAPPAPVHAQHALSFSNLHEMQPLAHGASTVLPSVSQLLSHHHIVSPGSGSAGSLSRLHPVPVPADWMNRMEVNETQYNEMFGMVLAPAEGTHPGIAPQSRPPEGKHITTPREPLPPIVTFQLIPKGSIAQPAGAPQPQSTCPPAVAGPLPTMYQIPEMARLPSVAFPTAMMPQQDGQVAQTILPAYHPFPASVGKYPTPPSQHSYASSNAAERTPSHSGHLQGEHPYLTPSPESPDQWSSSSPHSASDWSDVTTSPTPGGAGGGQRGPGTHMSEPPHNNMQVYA

[6] = target: Pro-neuregulin-1, membrane-bound isoform (Homo sapiens) (UniProt Q02297); assay: small molecules binding neuregulin-1 protein – biochemical, small-molecule microarray, fluorescence 635/667, psychiatric disease protein project, primary screen (AID 1075); conditions: NRG1 binding, 635 nm fluorescence, higher = more signal;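 also: score combines 667 nm spot fluorescence with signal to noise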
Pro-neuregulin-1, membrane-bound isoform (Homo sapiens), sequence (Q02297 whole entry, looked up, the tested form may be a part, canonical isoform): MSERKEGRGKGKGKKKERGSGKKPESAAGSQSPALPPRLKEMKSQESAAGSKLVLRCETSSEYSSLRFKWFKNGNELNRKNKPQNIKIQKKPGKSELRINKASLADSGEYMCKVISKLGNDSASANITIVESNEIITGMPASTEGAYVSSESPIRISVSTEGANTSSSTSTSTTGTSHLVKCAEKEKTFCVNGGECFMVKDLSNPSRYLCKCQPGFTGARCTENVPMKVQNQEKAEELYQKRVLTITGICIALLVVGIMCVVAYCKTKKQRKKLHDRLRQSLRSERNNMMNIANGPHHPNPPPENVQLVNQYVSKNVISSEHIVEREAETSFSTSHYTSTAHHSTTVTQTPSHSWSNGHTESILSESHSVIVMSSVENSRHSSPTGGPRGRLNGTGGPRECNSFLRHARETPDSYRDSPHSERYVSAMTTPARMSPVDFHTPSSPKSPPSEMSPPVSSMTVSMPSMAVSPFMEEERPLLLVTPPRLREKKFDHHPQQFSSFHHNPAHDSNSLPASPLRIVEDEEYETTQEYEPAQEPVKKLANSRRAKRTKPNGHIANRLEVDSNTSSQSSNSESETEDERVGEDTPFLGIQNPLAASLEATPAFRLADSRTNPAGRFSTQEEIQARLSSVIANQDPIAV

[7] = test system: Neuregulin-1 EGF-like domain; assay: small molecules binding NRG1 EGF domain – biochemical, small-molecule microarray, 635 nm fluorescence, primary screen (AID 1081); conditions: higher = more signal;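 also: binding of the protein to compounds printed on small-molecule microarray slides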
[8] = FRG1 expression reporter modulators in myotubes – cell-based, C2C12 myotubes, firefly/Renilla luciferase, luminescence, FRG1 inhibition for FSHD, primary screen (AID 1084); conditions: FRG1 promoter luciferase, higher = more signal, called active from +8 up or from −8 down
[9] = small molecules captured by biotinylated probe aFST – biochemical, small-molecule microarray, fluorescence 635/667, stem cell growth factor project, primary screen (AID 1086); conditions: higher = more signal;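 also: score merges 667 nm fluorescence with signal-to-noise of each printed compound spot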
[10] = binders of probe aHhip on microarray, primary screen, stem cell growth factor project, biochemical, small-molecule microarray, fluorescence 635/667 (AID 1087); conditions: higher = more signal;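 also: score merges spot fluorescence at 667nm with spot signal to noise ratio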

Structure (SMILES) | composite z-score [1] | composite z-score [2] | composite z-score [3] | composite z-score [4] | composite z-score [5] | composite z-score [6] | composite z-score [7] | z-score [8] | composite z-score [9] | composite z-score [10]
CN(C)CCCC[C@@H]1NC(=O)[C@@H]2C[C@H](C(=O)NCCCCCCN)[C@H](c3cccc(OCCO)c3)N2C1=O | 1.58 | 2.15 | 0.044 | 0.973 | 1.57 | 2.24 | 1.42 | 0.0194 (inactive) | 0.88 | -0.103
O=C1O[C@@H](c2ccccc2)[C@@H](c2ccccc2)N2[C@@H](c3ccccc3OCCO)[C@]3(C(=O)Nc4ccc(C#CC5=CCCCC5)cc43)[C@@H](C(=O)N3CCCCCCC3)[C@H]12 | 3.71 | 2.23 | 0.978 | 1.14 | 1.65 | 2.07 | 1.07 | -0.27 (inactive) | 3.59 | 3.84
C[C@H]1C2[C@H](Cc3ccccc3)NC(=O)[C@]23C(=O)N[C@H](Cc2ccccc2)C(=O)N2CCC[C@H]2C(=O)NC/C=C\C/C=C/C3[C@@H]2O[C@]12C (stereo not given in full) | -0.4 | -0.217 | -0.0439 | 0.293 | 0.451 | 0.455 | -0.473 | 1.59 (inactive) | 0.0114 | -0.236
O=C1O[C@H](c2ccccc2)[C@H](c2ccccc2)N2[C@H]1[C@@H](C(=O)N1CCCCCCC1)[C@]1(C(=O)Nc3ccc(C#CCCO)cc31)[C@H]2c1ccccc1OCCO | 3.95 | 2.92 | 1.08 | 1.62 | 1.72 | 2.85 | 1.37 | -0.851 (inactive) | 3.77 | 4.26
C=C(C)[C@@H]1CC=C(C(O)C2C=CC3C(=O)N(c4ccccc4)C(=O)C3N2Nc2ccccc2)CC1 (stereo not given in full) | 1.08 | 0.881 | 0.364 | 0.929 | 1.26 | 1.57 | 1.28 | -0.441 (inactive) | 1.54 | 1.07
COc1cccc(-c2cccc(=O)o2)c1 | 0.782 | -0.387 | 0.338 | 0.143 | 0.0405 | 0.851 | 0.322 | 5.22 (inactive) | 0.807 | -0.236
CN1C=C(C(=O)OCCS(C)(=O)=O)C(C(=O)OCCS(C)(=O)=O)=CC(c2ccc(CO)cc2)=CC1C1CC1 (stereo not given) | -0.0965 | 0.528 | -0.0824 | 0.0351 | -0.0701 | 1 | 1.27 | 0.849 (inactive) | -0.0993 | -0.0994
C=C(/C(=C/C[C@H](OC(C)=O)c1ccc(CO)o1)c1cc(C(=O)OC)ccc1OC)C(C)C | -0.0849 | -0.442 | -0.0637 | 0.597 | 0.102 | -0.306 | 0.53 | -0.601 (inactive) | 0.031 | 0.119
CCOC(=O)C[C@H]1[C@H](OC(=O)c2cc3ccccc3oc2=O)[C@@H](NC(=O)c2ccccc2)c2cc(OCCCO)ccc2N1C(=O)c1ccc2ccccc2n1 | -0.408 | -0.373 | -0.0878 | 0.8 | 0.889 | 0.0325 | 1.18 | -0.757 (inactive) | 0.312 | -0.0346
CO[C@H]1O[C@H](CO)[C@@H](OC(=O)Nc2ccc(Oc3ccccc3)cc2)[C@H](OC(=O)Nc2ccc3c(c2)OCO3)[C@H]1OC(=O)Nc1ccc2c(c1)OCO2 | 0.522 | 1.24 | 0.178 | 1.21 | 1.5 | 1.69 | 1.15 | 5.22 (inactive) | 0.968 | 0.241
CN(C)CCCC[C@@H]1NC(=O)[C@H]2C[C@@H](C(=O)NCCCCCCN)[C@@H](c3ccc(O)cc3)N2C1=O | 1.89 | 1.03 | 0.128 | 0.935 | 1.37 | 1.79 | 1.1 | 0.511 (inactive) | 1.52 | 1.09
O[C@@H](Cc1ccccc1)[C@H]1C2C=CCCC=C2CN1Cc1cccc(Cl)c1 (stereo not given in full) | -0.328 | -0.0571 | -0.0075 | 0.617 | 0.944 | 0.898 | 1.19 | -1.45 (inactive) | 0.61 | -0.214
C=C(/C(=C/C[C@H](OC(C)=O)c1ccccc1OCCO)c1cnc2ccccc2c1)C(C)C | 0.168 | 0.126 | -0.0419 | 0.324 | 0.775 | 0.586 | 0.87 | -0.607 (inactive) | 0.0254 | 0.0274
CCOC(=O)C[C@H]1[C@H](OC(=O)c2ccc(C(=O)c3ccccc3)cc2)[C@@H](NC(=O)c2ccccc2)c2cc(OCCCO)ccc2N1C(=O)c1ccc2ccccc2n1 | -0.416 | 0.0991 | -0.0206 | 0.234 | 1.27 | 0.682 | 0.417 | -0.266 (inactive) | 0.314 | 0.107
CC1(C)C2C=C(C(O)C3C=CC4C(=O)NC(=O)C4N3Nc3ccc(Cl)cc3Cl)C[C@@H]1C2 (stereo not given in full) | 1.16 | 0.877 | 0.0474 | 0.519 | 1.59 | 1.5 | 0.867 | -0.505 (inactive) | 1.29 | -0.104
CCS[C@H]1[C@@H](C(=O)O)[C@H](c2ccc(C)cc2)N(S(=O)(=O)c2ccc(C)cc2)[C@@H]1CC | -0.21 | -0.0564 | 0.0288 | 1.1 | 1.36 | 1.84 | 1.36 | -3.15 (inactive) | 1.56 | 0.201
COCCOC(=O)N1C(=O)[C@@]2(c3ccccc31)[C@H](c1ccc(O)cc1)N1[C@H](c3ccccc3)[C@H](c3ccccc3)OC(=O)[C@H]1[C@@H]2C(=O)Nc1nc2ccccc2s1 | 0.161 | 0.912 | -0.0441 | 0.175 | 1.16 | 1.38 | 1.11 | -0.929 (inactive) | 0.5 | 0.0139

Structure (SMILES) | composite z-score [1] | composite z-score [2] | composite z-score [3] | composite z-score [4] | composite z-score [5] | composite z-score [6] | composite z-score [7] | z-score [8] | composite z-score [9] | composite z-score [10]
CCC[C@@H]1C[C@@]1(CCC)[C@@H](NS(=O)(=O)c1cccc2cccnc12)c1ccc(Cl)cc1 | 0.561 | -0.754 | 0.0367 | 0.0835 | 0.763 | 0.858 | 0.917 | -3.58 (inactive) | 0.855 | -0.0729
Cc1ccccc1C(O)C1C=CC2C(=O)N(c3ccccc3)C(=O)C2N1Nc1ccc(C(C)C)cc1 (stereo not given) | -0.0476 | -0.0455 | 0.0536 | 0.82 | 1.5 | 1.27 | 0.592 | -0.729 (inactive) | 1.41 | 0.142
O=C(c1ccccc1)N1C(=O)[C@@]2(Cc3ccccc31)N=C(c1ccc(OCCCO)cc1)O[C@H]2c1ccccc1 | 0.77 | 0.686 | 0.15 | 0.663 | 1.17 | 1.57 | 1.39 | -2.91 (inactive) | 1.01 | 0.364
COC(=O)[C@@]1(Cc2ccccc2)N=C(c2ccc(OCCCO)cc2)O[C@H]1c1ccccc1 | 0.348 | 0.0099 | 0.0243 | 0.531 | -0.165 | 1.5 | 0.939 | -2.3 (inactive) | -0.053 | -0.169
COc1cc2c(cc1OC)CN(C(=O)[C@H]1[C@@H]3C(=O)O[C@@H](c4ccccc4)[C@@H](c4ccccc4)N3[C@@H](c3ccc(O)cc3)[C@]13C(=O)Nc1ccccc13)CC2 | 0.418 | 0.814 | -0.0282 | 0.681 | -0.0554 | 1.41 | 1.38 | -1.09 (inactive) | -0.0422 | 0.0129
COC(=O)[C@@]1(CCC(=O)OC(C)(C)C)N=C(c2ccc(OCCCO)cc2)O[C@H]1c1ccccc1N=[N+]=[N-] | 0.165 | -0.15 | -0.0354 | -0.312 | -0.0015 | 1.26 | 1.06 | 3.09 (inactive) | -0.161 | 0.119
COC(=O)[C@@]1(Cc2ccc(F)cc2)[C@H]2c3cc(C(=O)N4CCCC4)n(Cc4ccc(S(C)(=O)=O)cc4)c3C[C@H]2CN1C(=O)c1ccccc1 | 0.635 | -0.266 | 0.29 | 0.983 | 1.55 | 1.88 | 0.859 | -0.205 (inactive) | 2.09 | -0.0169
COCCOC(=O)N1C(=O)[C@@]2(c3cc(C#CCC(C(=O)OC)C(=O)OC)ccc31)[C@H](C(=O)Nc1nc3ccccc3s1)[C@H]1C(=O)O[C@H](c3ccccc3)[C@H](c3ccccc3)N1[C@@H]2c1ccccc1OCCO | 0.0949 | 0.684 | 0.0821 | 0.807 | 1.49 | 1.48 | 1.24 | 2.19 (inactive) | 0.0716 | 0.0873
CC(C)C[C@@H]1NC(=O)[C@@H]2C[C@H](C(=O)O)[C@H](c3cccc(OCCO)c3)N2C1=O | 0.73 | 0.363 | -0.0403 | -0.276 | -0.475 | 0.402 | 0.643 | 1.29 (inactive) | -0.235 | -0.264
C=CCNC(=O)[C@@H]1[C@H]2C(=O)O[C@H](c3ccccc3)[C@H](c3ccccc3)N2[C@H](c2ccccc2OCCO)[C@@]12C(=O)N(C(=O)OCCOC)c1ccccc12 | 0.599 | 0.603 | -0.107 | 0.73 | 1.32 | 0.848 | 1.29 | -0.0386 (inactive) | 0.562 | 0.621
CCCCCCc1nc(-c2cc(C)c(OC)c(C)c2)cc2c1[Si](C(C)C)(C(C)C)OC2 | 0.0546 | -0.375 | -0.0507 | -0.278 | -0.274 | -0.405 | -0.449 | 0.515 (inactive) | -0.272 | 0.35
C=CCC(OC(C)=O)[C@@H]1[C@@H](N(Cc2ccc(-c3ccccc3)cc2)C(=O)c2cccc3ccccc23)c2cc(OCCCO)ccc2N1C(=O)c1ccc(-c2ccccc2)cc1 (stereo not given in full) | 0.103 | 0.177 | 0.0521 | 0.19 | 0.0198 | -0.0375 | -0.159 | -1.45 (inactive) | 0.461 | -0.0006
C=CCC(OC(C)=O)[C@@H]1[C@@H](N(Cc2cccc3ccccc23)C(=O)c2ccc(-c3ccccc3)cc2)c2cc(OCCCO)ccc2N1C(=O)c1ccc2ccccc2c1 (stereo not given in full) | -0.484 | 0.306 | -0.0647 | -0.0203 | 0.104 | 0.148 | 0.0031 | -0.0039 (inactive) | 0.131 | 0.0722
NC(=O)NCC#Cc1ccc2c(c1)[C@]1(C(=O)N2)[C@H](c2ccccc2OCCO)N2[C@H](c3ccccc3)[C@H](c3ccccc3)OC(=O)[C@H]2[C@@H]1C(=O)Nc1nc2ccccc2s1 | -0.108 | -0.354 | -0.016 | 0.268 | 0.295 | 0.756 | 0.176 | 0.169 (inactive) | 0.617 | -0.0296
COc1cc(NN2C(C(O)c3ccco3)C=CC3C(=O)N(c4ccccc4)C(=O)C32)cc(OC)c1OC (stereo not given) | -0.178 | -0.218 | -0.116 | 0.127 | 0.723 | 1.18 | 1.21 | 0.889 (inactive) | 0.162 | -0.0215
COCC(=C=CC[C@@H](O)c1cccc(OCCO)c1)C[C@@H](O)c1ccccn1 | -0.19 | 0.0883 | -0.0707 | 0.338 | -0.17 | 1.11 | 1.3 | 0.93 (inactive) | -0.27 | 0.176
